Compound activity: PubChem, National Center for Advancing Translational Sciences (NCATS)
Sm TGR block: blocks Schistosoma mansoni thioredoxin glutathione reductase | Q962Y6 | purified TGR, DTNB reduction, TNB absorbance 405 nm | Potency, µM (top dose mostly 114 µM), for inactives: top-dose activity change, negative = inhibition, usual class: inhibitors | 3% of 360,000 active | AID 485364; further: nearly all actives have a fitted effect of over 60% in size
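Kinetic colorimetric format: TGR-catalysed, NADPH-driven DTNB reduction monitored via TNB absorbance. Enzyme dispensed at 20 nM; compound exposure 15 min at room temperature before reaction start.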
FMDV inh: antivirals against foot and mouth disease virus; FMDV antiviral cell-based qHTS; Potency, µM (doses to about 57.9 µM), inactives show at the highest dose activity change, negative = inhibition, actives largely listed as inhibitors; 1.2% of 410,000 active; AID 1159524; calls by dose curve; tested in HEK293T cells; further: read-out not given here; nearly all actives have a fitted effect of over 45% in size
RE007 growth inh: less growth of the S. pombe RE007 Vpr strain; AID 651644; Potency, µM (titrated, usually from 92.2 µM), inactives show at the highest dose activity change, negative = less growth, actives largely listed as inhibitors; 0.21% of 360,000 active; S. pombe RE007 Vpr strain, BacTiter-Glo ATP luminescence, 24 h; active means well fitted falling curve with a large enough effect; inconclusive means small, poorly fitted or top-dose-only effect; inactive means no such curve, though single readings can be large or run the other way; further: nearly all actives have a fitted effect of over 50% in size
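Fission yeast RE007 carrying one integrated HIV-1 vpr copy, seeded at OD 0.01 in PMG+AL medium with 23 nL pinned compound. Grown 24 h at 30 degrees; viability read by BacTiter-Glo luminescence after 5 min.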
Tb PYK inh: blocks Trypanosoma brucei pyruvate kinase. Q57TT1. TbPYK enzyme, Kinase-Glo Plus ATP luminescence, 45 min. Potency, µM (highest dose often 76.8 µM), inactives show top-dose activity, negative = inhibition, actives largely listed as inhibitors. 0.12% of 410,000 active; further: nearly all actives have a fitted effect of over 50% in size
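Activity of T. brucei pyruvate kinase was followed by Kinase-Glo Plus luminescence after the enzyme reacted 45 min at room temperature with 130 uM ADP (final) and substrate. Test compounds were added before ADP at multiple concentrations.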
* = called active by the depositor; ? = inconclusive; . = no result given; ! = repeats disagree; [ ] = remark or other dose. Most compounds without a hit are left out; they make up all but 3.7% or so of the library. Unless noted, the call rests on the fitted dose curve; in most records, active means well fitted curve in the direction sought with a large enough effect; inconclusive means small, poorly fitted or top-dose-only effect, or another doubt; inactive means no such curve, though single readings can be large; an effect the other way counts as inactive or inconclusive. On the % scale 0 is the no-effect control and ±100 the full control effect; potency means the concentration at half of the fitted maximal effect.

SMILES	Sm TGR block	FMDV inh	RE007 growth inh	Tb PYK inh
Cc1ccccc1S(=O)(=O)Cc1ccc(C(=O)N(C)C2CCCCC2)o1	25µM*	2%	10%	-14%
CCc1nnc(NC(=O)CSc2ccc(-c3ccco3)nn2)s1	7.1µM*	2%	-6%	0%
COc1ccccc1NC(=O)C1=C(C)Nc2nc(SCc3ccccc3F)nn2C1c1cccs1 (configuration not stated)	-7%	-10%	.	-1%
COc1cccc(CNC(=O)c2cc(-c3ccc(Cl)cc3)n[nH]2)c1	-14%	-1%	.	1%
CN1CCN(C(=O)c2ccc3c(c2)N(C)C(=O)/C(=C/c2cccc(Cl)c2)S3)CC1	-15%	?	1%	-2%
CC(=O)N(CCC(c1ccco1)C(C)C)Cc1ccc(Cl)cc1 (configuration not stated)	20µM*	-28%	-14%	-4%
CCC1CCCCN1S(=O)(=O)c1ccc(NC(=O)c2nc(S(C)(=O)=O)ncc2Cl)cc1 (configuration not stated)	2µM*	32µM*	-9%	-8%
Cc1ccc(NC(=O)c2cccnc2)cc1S(=O)(=O)N1CCOCC1	1%	-16%	0%	-11%
CC(=O)N(Cc1c(C#N)c2ccccc2n1C)c1ccccc1	2%	-25%	-9%	0%
CCN1CCN(Cc2cc(C(C)(C)C)c(O)c(C(C)(C)C)c2)CC1	2.8µM*	.	.	.
CCCc1cc(OC)c2c(c1)OCO2	.	-4%	.	.
COc1cccc(Cc2nc3ccccc3nc2SCC(=O)Nc2ccccc2F)c1	1%	-3%	.	-6%
CCCS(=O)(=O)c1nc(S(=O)(=O)c2ccc(C)cc2)c(N2CC(C)OC(C)C2)s1 (configuration not stated)	18µM*	3%	-8%	-10%
COc1ccc(-c2nc3ccccc3s2)cc1NC(=O)c1ccc(F)cc1	-2%	0%	.	-8%
FC(F)(F)c1ccccc1-n1c(-c2ccco2)n[nH]c1=S	-6%	14µM*	1%	?
O=C(Nc1ccc(Cl)c(C(F)(F)F)c1)c1ccncc1	-9%	-12%	42%	-18%
CC1CN(CCC(=O)NCc2ccc3ncccc3c2)Cc2cc(Cl)ccc2O1 (configuration not stated)	.	-4%	.	.
S=c1[nH]nc(Cn2c(-c3ccccn3)nc3ccccc32)n1-c1ccc2c(c1)OCCO2	-2%	53%	-8%	16µM*
CCOC(=O)N1CCN(C(=O)CCS(=O)(=O)c2ccc3c(c2)CC(C)N3C(=O)CC)CC1 (configuration not stated)	22µM*	-24%	0%	11%
O=C(CNC(=O)c1cccc([N+](=O)[O-])c1)OCCCC(=O)c1ccc(F)cc1	.	-20%	-25%	-3%
COc1ccc(-n2ncc(C(=O)N3CCc4ccccc4C3)c2C2CCN(C(=O)OC(C)(C)C)CC2)cc1	5%	-8%	.	-7%[15.4 µM]
COc1cc(-c2ccno2)ccc1S(=O)(=O)N1CCN(c2cc(C)ccc2C)CC1	0%	-3%	.	4%
O=C(C1=C[C@@H](c2csc3ccccc23)C[C@@H](OCc2ccc(CO)cc2)O1)N1CCN(Cc2ccc3c(c2)OCO3)CC1	-8%	-27%	?	0%
Cc1nc(Nc2ccc(C(=O)O)cc2)sc1-c1ccccc1	-1%	7.1µM*	7%	-4%
O=C(Nc1ccc(C(=O)N2CCC(N3CCCC3)CC2)cc1)c1ccc(Br)o1	25µM*	-23%	-15%	-1%
SMILES	Sm TGR block	FMDV inh	RE007 growth inh	Tb PYK inh
Cc1cc(C(=O)COC(=O)c2ccc3c(c2)OCO3)c(C)n1Cc1cccs1	?	-14%	-5%	3%
CCOC(=O)Cc1nn(Cc2nc(-c3ccc(C#N)cc3)cs2)c(=O)c2ccccc12	22%	18µM*	4%	1%
CCOc1ccccc1N1CSC2=C(C#N)C(c3c(OC)ccc4ccccc34)CC(=O)N2C1 (configuration not stated)	13µM*	-25%	-6%	3.5µM*
COc1cc(O)oc1C=Nc1ccc(Cl)cc1Cl	79µM*	15%	2%	-4%
Cc1ccc(N2CCN(C(=O)C3CCC(CNS(=O)(=O)c4ccc(Br)s4)CC3)CC2C)cc1 (configuration not stated)	7%	?	.	-6%
O=C(Cn1cc(SCc2ccc(F)cc2)c2ccccc21)N1CCCCCC1	3%	1%	.	-7%
COc1ccc(CSc2ccc(-c3nc4ccccn4c3NCc3ccccc3)cc2OC)cc1	0%	?	-7%	3%
O=C(Cn1ncc(Cl)c(Cl)c1=O)N1CCN(Cc2ccccc2)CC1	8.9µM*	?	-11%	1%
COc1ccc(C(=O)OCC#CCSc2nnc(-c3cccc4ccccc34)o2)cc1	-22%	-1%	.	1%
Cc1ccc(S(=O)(=O)/N=C2\C=C(Nc3ccc(O)cc3)C(=O)c3ccccc32)cc1	.	10µM*	-25%	-26%
CCc1ccc(S(=O)(=O)N(C(=O)c2ccncc2)c2ccc(OC(=O)c3ccncc3)cc2)cc1	-16%	-17%	41%	-8%
COc1ccc(N(C(=O)c2ccncc2)S(=O)(=O)c2ccc(Cl)cc2)cc1	20µM*	0%	-4%	-2%
O=C(O)/C=C/c1cn(Cc2ccccc2)nc1-c1ccccc1	9%	-9%	17%	0%
CCN1C(=O)[C@H]2[C@@H](c3ccc(-c4ccccc4)cc3)N[C@@](C)(C(=O)OC)[C@H]2C1=O	40µM*	-16%	-8%	-7%
COc1cc(OC)c(C2CC(=O)N3CN(c4ccc(C)cc4)CSC3=C2C#N)cc1OC (configuration not stated)	8.9µM*	25%	-6%	1.6µM*
CN=c1scc(-c2ccccc2F)n1/N=C/c1ccc[nH]1	-14%	126µM*	?	-19%
COCC(=O)Nc1cc(C(=O)N2CC3CCCC2C3)c2c(c1)nc(-c1ccncc1)n2C (configuration not stated)	.	-5%	.	.
C=CCn1c(NC(=O)c2ccco2)c(S(=O)(=O)c2ccccc2)c2nc3ccccc3nc21	45µM*	.	.	.
CCOC(=O)C1=C(c2ccccc2)NC(=O)NC1c1ccc(O)c(OCC)c1 (configuration not stated)	-1%	-24%	1%	2%
Cn1cnc([N+](=O)[O-])c1Cl	4µM*	?	1%	-1%
CCc1c(C)sc2c1CCN(C(=O)Nc1ccc(F)c(Cl)c1)C2c1ccc(F)cc1 (configuration not stated)	-2%	40µM*	.	2%
Clc1ccc(C(Cl)(Cl)Cl)c(Cl)c1	2.8µM*	-25%	5%	2%
COc1ccc(OC)c(CCNC(=O)c2ccc3c(c2)c(C)c(C)n3Cc2ccccc2)c1	12%	?	.	-1%[15.4 µM]
CCC(C)NC(=O)CSc1c2c(nc3ccccc13)CCCC2 (configuration not stated)	-10%	25µM*	-3%	3%
CN1C(C(=O)c2ccccc2)=C(OC(=O)c2ccc(Br)cc2)c2ccccc2S1(=O)=O	-5%	?	.	2%
CO[C@@H]1[C@@H](OC2OC(C)C(OC3CC(C)(O)C(O)C(C)O3)C(N(C)C)C2O)[C@@H](CC=O)C[C@@H](C)[C@@H](OC2CCC(N(C)C)C(C)O2)/C=C/C=C/C[C@@H](C)OC(=O)C[C@H]1OC(C)=O (some centres not stated)	.	.	.	1%
